Test results as given in the supplement of paper PMC6555819.

Assays:
Assay in all cases: PBM binding z-score (relative to random genomic background probes); higher = stronger binding; sequences stand for … in GC…GCGATTGACAGCGTAGAATGAAGG
[1] = tested on: FXR:RXRa (NR concentration 270 nM, RXRa partner concentration 90 nM)
Procedure, shortened: (§1)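 For binding z-scores, the reference was random background probes on custom Agilent 4×180K protein-binding microarrays. These arrays were incubated 1 h with ligand-free nuclear receptor dimers in PBS pH 7.4, 2% milk, 0.02% Triton X-100, 1 mM DTT, 0.2 mg/mL BSA and 0.4 mg/ml salmon testes DNA. Fluorescence was scanned after antibody detection of each partner (one per run) and regression-normalized.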

[2] = tested on: LXRa:RXRa (NR concentration 270 nM, RXRa partner concentration 90 nM)
Procedure, shortened: as §1

[3] = tested on: LXRa homodimer (NR concentration 270 nM)
Procedure, shortened: as §1

[4] = tested on: LXRb:RXRa (NR concentration 270 nM, RXRa partner concentration 90 nM)
Procedure, shortened: as §1

[5] = tested on: LXRb homodimer (NR concentration 270 nM)
Procedure, shortened: as §1

[6] = tested on: PPARa:RXRa (NR concentration 270 nM, RXRa partner concentration 90 nM)
Procedure, shortened: as §1

[7] = tested on: PPARg:RXRa (NR concentration 180 nM, RXRa partner concentration 90 nM)
Procedure, shortened: as §1

[8] = tested on: PPARg:RXRa 270nM:90nM, anti-RXR (NR concentration 270 nM, RXRa partner concentration 90 nM)
Procedure, shortened: as §1

[9] = tested on: PPARg:RXRa 30nM:10nM, anti-RXR (NR concentration 30 nM, RXRa partner concentration 10 nM)
Procedure, shortened: as §1

[10] = tested on: PPARg:RXRa 90nM:30nM, anti-RXR (NR concentration 90 nM, RXRa partner concentration 30 nM)
Procedure, shortened: as §1

Sequence	PBM binding z-score [1]	PBM binding z-score [2]	PBM binding z-score [3]	PBM binding z-score [4]	PBM binding z-score [5]	PBM binding z-score [6]	PBM binding z-score [7]	PBM binding z-score [8]	PBM binding z-score [9]	PBM binding z-score [10]
CCTTACGGGTCACGAGGTTACAGCACGACGAGCG	7.17	4.8	0.542	4.17	0.337	6.14	7.89	6.86	3.81	5.93
ACAGACAGGCGATGAAGGTAACTCAGGCTATCAT	-0.05	-0.309	-0.155	-0.384	-0.145	-0.503	0.721	-0.326	0.0512	-0.438
GCTATTAGTTGAAAGCGCAACCGAATGATTCTCG	-0.0843	-0.353	0.0981	-0.318	-0.315	-0.41	0.157	-0.0229	0.0302	-0.22
ACTAGCGGGCCAAGTTTGGGTCACTCAAACAAAG	0.106	-0.183	-0.598	0.723	-0.855	1.5	-0.111	0.168	-0.66	0.126
ATCGAAAGGTCGAGGTGAGTATAGAGAAAGGGAA	4.21	3.57	0.072	2.77	0.504	4.79	3.78	3.66	1.28	2.62
CGTCCAAGGTAAAAGGTCAGTGAAGAGATGACGG	3.59	3.34	0.701	3.27	-0.538	5.23	6.53	6.49	4.59	6.15
ATCGAAAGGTCGACGAGGTGAGTATCCACCGTTT	3.97	3.28	-0.0498	2.63	0.248	4.28	2.41	3.45	0.781	2.21
CCTCGCAGGCCAGGGTCACTCAAGCATTTCGCTT	2.11	1.69	-0.251	2.06	-0.654	3.01	0.19	1.04	-0.771	0.0823
CAAACTAGGTCACGAAAGGTAAAAGTCGAATGAC	5.18	4.51	0.678	3	0.18	5.71	9.74	7.96	6.05	7.49
ATCTATAGGTAACAAGTTCAGTGAAAGAGAGGAC	0.766	1.11	0.709	0.927	0.629	1.64	1.46	1.66	0.781	1.46
ACTCGGAGGACATAGGTCAGAGCTACGCCAGTGA	1.33	1.54	0.379	1.13	-0.23	2.89	3.73	4.68	2.29	3.87
CCTACTGGGCCAAATAGGTCATTGATGCCGATAA	1.09	1.66	0.941	1.91	-0.592	3.18	2.07	2.92	0.838	2.18
AGAACGAGGTTACCAAAGATCAGGGAAACGCTTG	1.56	5.74	-0.119	2.92	-0.342	3.07	2.21	1.99	0.478	1.55
ATATGTAGGTTAAGGTTCATTCAGGTTGGTTCGC	3.46	3.69	3.61	3.2	0.826	5.83	10.6	9.42	8.81	10.9
ATCGAAAGGTTGAGGTGAGTATAGAGAAAGGGAA	0.898	0.95	-0.00942	0.744	0.158	1.86	0.625	0.616	0.531	0.337
AGTCAAAGTTCATCTAGGTAAAGTAAGATATGCT	7.01	5.97	5.01	4.24	1.97	5.14	7.07	6.73	3.75	5.54
CGTCTAAGTTCAACTAAGGTAACGTAAAGCACGC	5.42	4.54	1.66	2.8	0.991	3.67	1.24	2.06	0.533	1.24
CCTATTAGTTGACCATAAGGCCAACCGAAGCTCG	0.949	0.37	0.825	0.782	0.89	0.392	0.405	0.45	0.0484	0.551
TGAATGAGGTTACAGATCAGGGAACGTGGCGTCG	1.82	1.45	-0.368	0.694	0.104	2.94	2.65	3.06	1.45	2.65
